L major viab: Leishmania major promastigote growth inhibition; Leishmania major promastigotes, resazurin fluorescence viability; AID 1063; hit rate 9% among 200,000; inhibition, % at 10 µM; in the data active = inhibition above about 50%;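 also: promastigotes grown with compound for 44 hours at 28 °C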
RAM inhibit: yeast RAM network inhibition. hit rate 1.8% among 190,000. S. cerevisiae dse1pr::URA3 reporter, 5-FOA growth OD615, 2 d; analog-sensitive cbk1-as2 kinase mutant strain. inhibition, % at 50 µM;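 active = inhibition above a set limit, 3 SD over mean compound inhibition, cut at about 8.4% in these data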;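 also: 0% = DMSO-only wells with no growth and 100% = 10 µM 1-NA-PP1 full growth; inhibition rescues growth on 5-FOA so higher OD means more RAM inhibition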
WT yeast gro inh: growth inhibition of WT yeast, mitochondrial fusion screen | mitochondrial fusion phenotypic screen, WT strain | inhibition, % at 10 µM | hit rate 2.1% among 190,000 | AID 1362; in the data active = inhibition above about 58%; tested in S. cerevisiae
CHOP inh: blocks CHOP induction under ER stress; CHO-K1 CHOP-promoter luciferase, tunicamycin-induced, 15-18 h; inhibition, % at 10 µM; hit rate 3.8% among 220,000; AID 2732;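 active = compounds that reduced the stress-induced luciferase reporter signal by more than about 70% of percent inhibition, limit read from the data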;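 also: 0% = tunicamycin plus vehicle and 100% = wells without tunicamycin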
The depositor's hits bear a star; . = not tested or not shown. This is a sample that favours compounds with a hit; in the whole collection about 13% have one here.

SMILES	L major viab	RAM inhibit	WT yeast gro inh	CHOP inh
Cc1ccc(C2CC(c3ccc(NS(C)(=O)=O)cc3)=NN2C(=O)c2ccco2)cc1 (stereo unspecified)	-4	4	-10	11
CS(=O)(=O)N1CCN(C2Cc3ccccc3C2)CC1	36	0	-9	-26
O=C(Nc1ccc(N2CCCCC2)cc1)c1cc([N+](=O)[O-])cc([N+](=O)[O-])c1	66*	3	10	28
CCN(CC)CCCNC(=O)Cn1nc([N+](=O)[O-])c(Cl)c1C	-6	3	-6	-3
Cc1cc(NC(=O)c2noc3c2CCc2ccccc2-3)no1	.	2	-4	19
O=C1CC(N2CCC(Cc3ccccc3)CC2)C(=O)N1CCc1ccccc1 (stereo unspecified)	19	1	23	72*
Cc1sc2c3ccsc3ccc2[n+]1C	1	2	25	1
CCOC(=O)Cn1ccc(-c2ccccc2)c(C#N)c1=O	-3	1	-3	-4
CCOC(=O)CSC1=C(C#N)C(=O)NC2(CCCCC2)S1	-21	2	6	-1
COc1cc(C(=O)Oc2ccccc2/C=N/NC(=O)c2ccc(C)cc2)cc(OC)c1OC	76*	2	9	6
Cn1cc(Cl)c(-c2n[nH]c(=S)n2C2CCCCC2)n1	1	-1	.	-15
CC(C)(C)c1ccc(C(CC(=O)O)NC(=O)c2ccccc2F)cc1 (stereo unspecified)	-8	0	-1	-9
COC(=O)c1ccc(CN2CCN(C3CCCC3)C(CCO)C2)cc1 (stereo unspecified)	56*	3	-6	-15
O=[N+]([O-])c1ccc(/C=N/Nc2nc(-c3ccccc3)c3cc(Br)ccc3n2)o1	93*	3	73	82*
Cc1[nH]n(-c2ccc(Br)cc2)c(=O)c1C=Nc1ccc(S(=O)(=O)Nc2nccs2)cc1	-1	2	12	91*
COc1ccc(/C=N/NC(=O)c2cccc(NC(=O)c3ccccc3Cl)c2)cc1OC	37	3	1	20
CCOC(=O)C1CCN(C(c2cc3ccc(C)c(C)c3[nH]c2=O)c2nnnn2C2CCCCC2)CC1 (stereo unspecified)	86*	0	0	6
O=C1CN(CC(=O)Nc2cccc(Cl)c2Cl)c2ccccc2N1	-1	1	10	-11
Cc1cc(C(=O)C(C)Sc2cccc[n+]2[O-])c(C)n1-c1ccc(Cl)cc1 (stereo unspecified)	97*	-1	-15	14
CCc1ccc(CNc2ccc(O)cc2)cc1	98*	3	10	.
CC(=O)NC1=NN(C(C)=O)C(C)(c2ccccc2)S1 (stereo unspecified)	-5	0	10	5
CC(C)CCNC(=O)CN(C(=O)CCC(=O)Nc1ccccn1)c1ccc(F)c(Cl)c1	95*	4	-6	26
O=C(Nc1ccc(N2CCN(C(=O)c3ccc(Cl)cc3)CC2)cc1)c1cc2ccccc2o1	-1	4	-5	-4
O=[N+]([O-])/C=C/c1cn(Cc2ccccc2)c2ccccc12	96*	0	82	4
CC(/C=N/n1c(-c2cc(C)[nH]n2)n[nH]c1=S)=C\c1ccccc1	4	2	-24	11
SMILES	L major viab	RAM inhibit	WT yeast gro inh	CHOP inh
COc1cc(CNc2ccc(O)cc2)cc(Br)c1OCc1ccccc1	10	-1	7	45
COc1ccc(NCc2ccc([N+](=O)[O-])s2)cc1	73*	0	-4	-31
CCCOc1ccccc1N/C(N)=N/c1nc(C)cc(C)n1	90*	0	-5	22
COc1ccc(N=C2C(=O)Nc3ccccc32)cc1	100*	1	-8	14
Cc1ccc(C)c(N2CCN(C(=O)Cc3cn(C)c4ccccc34)CC2)c1	6	0	63*	74*
Cc1cc(C)n(-c2nc(C)nc(NCc3ccccc3)n2)n1	59*	0	41	25
Cc1nn(C)c(C)c1/C=C(/C(=O)C(C)(C)C)n1cncn1	.	.	.	-9
CCCn1c(Sc2nc3c(c(=O)[nH]c(=O)n3C)n2CCC)nc2c1c(=O)[nH]c(=O)n2C	-1	0	4	-3
Cc1ccc(-c2cc(C(F)F)n3ncc(C(=O)Nc4c(C)nn(Cc5c(Cl)cccc5Cl)c4C)c3n2)cc1	50	2	-5	91*
CCc1nnc(NC(=O)c2ccc(S(=O)(=O)N3CCCc4ccccc43)cc2)o1	99*	1	70*	11
CCOC(=O)C1=C(c2ccccc2)Nc2ncnn2C1c1cccc(OC)c1OC (stereo unspecified)	100*	0	-5	21
CCOC(=O)Cc1sc(N)nc1C	-3	1	0	7
Oc1ccc(CCc2n[nH]c(=S)n2-c2ccc(F)cc2)cc1	.	.	.	24
COc1ccc(CNC(=O)c2cc(-c3ccncc3)nc3c(C)cc(C)cc23)cc1OC	20	2	3	89*

High-throughput results: PubChem, several laboratories
